This is part of a sample that, as a whole, favours compounds with a hit. Of some 83,000 tested, about 20% had one in any assay.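 In brief: 96-well plates, 48 h treatment, single concentration, percent growth endpoint.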 A number with no mark means an inactive call. Activity calls are given as the source filed them. Rule for the calls: active = growth percent below 10; inactive = the rest.
How the values were obtained:
Test in all cases: NCI-60 one-dose screen, 48 h (100 = growth as untreated, 0 = no growth, -100 = all killed)
Conditions in all cases: 10 µM unless noted
SK-MEL-2 melanoma = tested on: SK-MEL-2 melanoma
EKVX NSCLC = tested on: EKVX NSCLC
SN12C renal = tested on: SN12C renal
UO-31 renal = tested on: UO-31 renal
TK-10 renal = tested on: TK-10 renal
ACHN renal = tested on: ACHN renal
CAKI-1 renal = tested on: CAKI-1 renal
A498 renal = tested on: A498 renal
CCRF-CEM leukemia = tested on: CCRF-CEM leukemia
MOLT-4 leukemia = tested on: MOLT-4 leukemia

Compound	growth (SK-MEL-2 melanoma)	growth (EKVX NSCLC)	growth (SN12C renal)	growth (UO-31 renal)	growth (TK-10 renal)	growth (ACHN renal)	growth (CAKI-1 renal)	growth (A498 renal)	growth (CCRF-CEM leukemia)	growth (MOLT-4 leukemia)
O=C1/C(=C/c2ccc(Cl)cc2)COc2ccc(O)c(O)c21	69.9%	51.7%	-51.5% (active)	-98.5% (active)	16.7%	-66.3% (active)	-13.8% (active)	114%	4.29% (active)	3.43% (active)
CCOC(=O)C(=Cc1cccc(Cl)c1)C(=O)OCC	25.3%	78.7%	33.3%	-56.2% (active)	3.56% (active)	-72.9% (active)	61.5%	112%	–	13.4%
N#CC1C=CN(CC(N)=O)c2ccc3cccnc3c21 (stereo unspecified)	116%	97.9%	96.3%	97.9%	115%	104%	91.2%	85.9%	–	98%
O=C(O)[C@@H]1c2ccccc2-c2ccccc2[C@H]1C(=O)O	123%	100%	99.6%	66.3%	105%	98.7%	96.5%	96.6%	–	107%
CN(C)c1ccc(/C=C/C(=O)c2ccc(-n3cc(CN4CCN(c5cc6c(cc5F)c(=O)c(C(=O)O)cn6C5CC5)CC4)nn3)cc2)cc1	89%	87.6%	8.77% (active)	62.8%	85.1%	88.5%	36.9%	61.1%	–	31.8%
CC(C)(C)[Si](C)(C)O[C@H]1C(=O)C=CN2CC=C[C@@H]12	112% [100 µM]	91.2% [100 µM]	97.4% [100 µM]	80.3% [100 µM]	108% [100 µM]	101% [100 µM]	104% [100 µM]	97.9% [100 µM]	–	118% [100 µM]
COc1ccc(C(c2cc(OC)c(OC)c(OC)c2)N2CCN(c3ccccc3)CC2)cc1 (stereo unspecified)	69.3%	99.6%	101%	73.4%	106%	98%	86.4%	89.2%	–	72.8%
CCCCOC(=O)OCc1cc(=O)c(O)co1	109%	99.7%	99.2%	92.1%	94.5%	97.7%	93.3%	110%	–	102%
CCOC(=O)c1cc(-c2ccc([N+](=O)[O-])cc2)n(-c2ccc(C(=O)O)c(O)c2)c1C	53.8%	55.3%	72.7%	24.5%	101%	68.7%	79.4%	76.4%	–	27.2%
Oc1ccc(CCn2c(O)c(/C=C3\CN=c4ccccc4=N3)sc2=S)cc1	91.5%	80.8%	47.5%	28.9%	30.8%	54.3%	34.3%	37.3%	–	35.9%
CC(=O)N(N=Nc1ccccc1)c1cccc2ccccc12	20.1%	101%	85.7%	61.2%	96.8%	8.59% (active)	31.8%	115%	–	76.8%
Nc1c(C(=O)Nc2ccccc2Cl)sc2nc3c(cc12)C(O)CCC3 (stereo unspecified)	36.5%	40.7%	59.7%	56.9%	45.8%	57.1%	49.6%	18%	–	38.9%
Cc1nc2sc(C(=O)Nc3cccc(Cl)c3C)c(N)c2cc1C(=O)c1ccccc1	49.7%	40.5%	29.3%	38.8%	47.1%	33.7%	33.1%	-7.4% (active)	–	16.4%
O=C1/C(=C/c2ccc(Cl)c(Cl)c2)CN(C(=O)C(Cl)Cl)C/C1=C\c1ccc(Cl)c(Cl)c1	-3.03% (active)	-61.7% (active)	-76% (active)	-99.3% (active)	-50.8% (active)	-100% (active)	-74% (active)	-91.2% (active)	–	-0.286% (active)
N#C/C(=C\c1ccc(-c2ccc(Cl)cc2)o1)C(=O)Nc1ncc(Cc2ccc(Cl)cc2)s1	95.4%	33.7%	-0.639% (active)	42.1%	19.8%	5.97% (active)	39.1%	69.9%	41.4%	78.3%
COc1cc(/C=C/C(=O)c2cccc(Nc3nc(Nc4ccccc4)nc(Nc4ccccc4)n3)c2)cc(OC)c1OC	53.6%	66.1%	84.2%	35.3%	66.3%	68.3%	75.5%	68.8%	–	9.67% (active)
O=C(NNc1nccc(Nc2ccc(S(=O)(=O)Nc3ccncc3)cc2)n1)c1ccccc1	106%	104%	107%	93.9%	95.3%	104%	92.8%	103%	–	96.7%
O=c1c2cc(-c3ccccc3)sc2nc2sc(-c3ccccc3)nn12	107%	97.4%	104%	94.2%	84%	117%	102%	61.3%	–	102%
CN(CCOc1ccc(C#N)cc1)CCOc1ccc(C#N)cc1	66.9%	80.3%	81.6%	63%	94.3%	83.6%	99.7%	12.7%	–	94.4%
CN1C(=O)/C(=C/c2ccc(C(=O)Nc3ncc(Cc4ccc(Cl)cc4)s3)cc2)SC1=S	75.6%	52.6%	68.1%	46.7%	57.7%	29.2%	21.2%	39.9%	–	46.8%
CC(C)c1ccc(COCc2cc(CN3CCCC3)c(O)c3ncccc23)cc1	-23.9% (active)	33.4%	13.4%	-10.6% (active)	4.79% (active)	6.16% (active)	3.91% (active)	0.55% (active)	–	-5.7% (active)

— PubChem BioAssay (NCI)
